From PubChem
A selection: hits, their analogues and other compounds. The true share with any hit is near 4.1%.
DAX1 inh-1 – DAX1 (NR0B1) inhibitors on StAR promoter, primary screen, cell-based, luminescence, SF-1 (NR5A1), full-length DAX-1 | AID 652010, 2013 | HEK293T StAR-luciferase reporter, SF-1/DAX-1 repression relief | inhibition, % at 6.8 µM | 1.1% of 370,000 active;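 active = inhibition above the mean over all tested compounds plus 3 SD, cut at about 3.6% in these data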;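 note: 0% = DAX-1 cells with DMSO and 100% = cells lacking DAX-1 with DMSO; higher inhibition means more luminescence from relief of DAX-1 repression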
DAX1 inh-2 – DAX1 (NR0B1) inhibitors, primary screen, cell-based, HEK293, Gal4-DAX1, luciferase luminescence; Nuclear receptor subfamily 0 group B member 1 (Homo sapiens), P51843; HEK293 Gal4-DAX1 luciferase reporter; inhibition, % at 6.75 µM; 0.99% of 340,000 active; AID 504766, 2011;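 active = inhibition above the mean over all tested compounds plus 3 SD, cut at about 4.2% in these data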;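 note: 0% = DAX1-transfected cells with DMSO and 100% = empty-vector control cells with DMSO; inhibition shows as a rise in luminescence from relieved DAX1 repression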
Target sequence (P51843 207-470 limits assumed): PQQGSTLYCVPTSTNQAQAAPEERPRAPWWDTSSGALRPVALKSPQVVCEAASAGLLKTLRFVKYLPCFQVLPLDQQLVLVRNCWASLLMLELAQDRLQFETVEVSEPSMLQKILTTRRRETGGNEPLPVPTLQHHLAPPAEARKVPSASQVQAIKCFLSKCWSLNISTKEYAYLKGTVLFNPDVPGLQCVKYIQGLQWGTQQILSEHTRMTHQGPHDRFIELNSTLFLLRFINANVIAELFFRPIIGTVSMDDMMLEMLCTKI
ssDAF-12 act – S. stercoralis DAF-12 nuclear receptor activators, primary screen, cell-based, luminescence, HEK293, GRIP1 co-expression, lit1-tk-luc; activation, % at 6.8 µM; 1% of 370,000 active; Nuclear hormone receptor DAF-12 (Strongyloides stercoralis); HEK293 ssDAF-12/GRIP1 lit1-tk-luc reporter; % of 3 µM dafachronic acid response;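 active = activation above the mean over all tested compounds plus 3 SD, cut at about 0.9% in these data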;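 note: 0% = DMSO-only wells and 100% = 3 µM delta7-dafachronic acid wells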
hgDAF12 agonist – H. glycines DAF-12 receptor agonists, primary screen, cell-based, luminescence, HEK293, GAL4 fusion, UAS-luciferase. activation, % at 6.8 µM. HEK293 GAL4-hgDAF12 UAS-luciferase reporter, agonist luminescence; normalized to butyrate control. Nuclear hormone receptor DAF-12 (Heterodera glycines), GAL4 fusion. 1.8% of 370,000 active;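 active = activation above a cutoff set at the mean of all screened compounds plus 3 SD, cut at about 10% in these data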;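 note: 0% = DMSO wells and 100% = sodium butyrate wells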
hcDAF12 agonist – H. contortus DAF-12 nuclear receptor activators, primary screen, cell-based, luminescence, HEK293, lit1-tk-luc reporter; HEK293 hcDAF-12 lit1-tk-luc reporter; 0% DMSO, 100% Δ7-dafachronic acid; AID 652067, 2013; activation, % at 6.8 µM; 1.4% of 370,000 active;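 active = activation above the mean of all tested compounds plus 3 SD, cut at about 5.5% in these data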;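 note: 100% = response to 3 µM Δ7-dafachronic acid high control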
* hit, by the source's call; / = not tested or not shown.

SMILES	DAX1 inh-1	DAX1 inh-2	ssDAF-12 act	hgDAF12 agonist	hcDAF12 agonist
O=C(Nc1c(-c2ccccc2)nc2ncccn12)c1ccccc1	-1	/	-1	-2	4
Cc1cc(C)nc(N/C(=N\S(=O)(=O)Cc2ccccc2)Nc2ccccc2Br)n1	1	4.4*	0	3	1
Clc1ccccc1-c1nnc2sc(-c3ccc4c(c3)OCO4)nn12	-2	0	-1	2	-1
COc1cc([N+](=O)[O-])ccc1NC(=O)CSc1nncn1-c1cccnc1	0	1	-1	-1	0
O=[N+]([O-])c1ccc(NCc2ccccc2)nc1	0	1	0	6	5
Nc1nnn(-c2ccccc2)c1-c1ccccc1	0	4.6*	-2	-1	2
COCc1cc(=O)n2c([nH]c3ccccc32)c1C#N	0	0	1.2*	3	0
Cc1ccc2c(c1)N(C(=O)CCC(=O)N1CCC(C(N)=O)CC1)CCO2	1	0	1.3*	1	1
CC(C)CN1C(=O)[C@]2(CC(=O)N(C)C2c2ccccc2)c2cc(-n3cc(C4=CCCCC4)nn3)ccc21 (some centres undefined)	-1	/	-1	-2	-3
COc1ccc(C(=O)N/N=C/c2c[nH]c3ccccc23)cc1	0	3	0	4	3
Cc1ccc(C(=O)N/N=C\C=C\c2ccc(Br)cc2)cn1	0	0	1.0*	1	6.5*
Cc1cccn2cc(-c3ccc4c(c3)NC(=O)CO4)nc12	-1	-2	-1	2	0
CC1CCCCN1CCNC(=O)CC1Oc2ccccc2NC1=O (centres undefined)	1	4.6*	3.2*	2	2
COc1ccccc1N1CCN(C(=O)CCC(=O)O)CC1	1	5.5*	-1	1	-2
CSc1ccc(/C=N/NC(=O)c2ccc(C)c(C)c2)cc1	0	1	-1	1	-1
O=C(NCc1ccccc1)[C@H]1CCCN1C(=O)[C@H]1CCCN1C(=O)c1ccc(F)cc1	0	/	-1	2	-1
Cc1ccc(OCC(=O)Nc2ccccc2F)cc1	2	6.1*	0	13*	4
CC(C)C[C@H]1CNC(=S)N1C[C@H]1CCCN1C[C@H](Cc1ccccc1)N1C[C@H](Cc2ccc(O)cc2)N(CC2CCCCC2)C1=S	3.8*	/	-1	1	0
Cn1cc(Cc2ccc(C(=O)NCc3ccccc3)cn2)c2ccccc21	-1	/	-1	-2	0
CC(=O)N/C(N)=N/c1nc2cc(C)ccc2o1	2	2	1	11*	4
COc1ccc(/C=C/c2nnc(NC(=O)CC(C)C)s2)cc1	0	1	-1	-1	-2
CC1=CCC2C(=O)N(CCc3c[nH]c4ccccc34)C(=O)C2C1 (centres undefined)	0	0	1	3	4
O=C(/C=C/c1ccco1)Nc1sc2c(c1C(=O)O)CCC2	1	0	0	3	0
O=C1CS/C(=C/C(=O)c2ccccc2)N1	0	0	-1	1	-1
Cc1cc(C)cc(C(=O)OCCN(C)C2CN(Cc3cn(Cc4ccccc4F)nn3)S(=O)(=O)C2)c1 (centres undefined)	-1	/	-2	0	-2
SMILES	DAX1 inh-1	DAX1 inh-2	ssDAF-12 act	hgDAF12 agonist	hcDAF12 agonist
C[C@@H]1CN([C@H](C)CO)C(=O)CCCn2nncc2CO[C@H]1CN(C)C(=O)c1ccccc1	0	0	-1	13*	0
Cc1cc(NC(=O)CSCC(=O)Nc2nc3ccc(F)cc3s2)no1	1	0	0	2	5.7*
Cc1nc(C#N)c(N/N=C/c2c(F)cccc2Cl)o1	0	1	-1	5	1
COC(=O)C1=C(C)N(Cc2ccccc2C(F)(F)F)C(=NCc2ccc(OC)cc2)NC1c1ccccc1C(F)(F)F (centres undefined)	-1	/	-1	0	-2
Nc1ccc(-c2nc3ccc(N)cc3o2)cc1	2	4	-2	12*	-1
COc1ccc(OC(=O)Nc2ccccc2)cc1	3.9*	1	0	6	3
N/C(=N\OC(=O)c1cc(Br)ccc1Cl)c1cccnc1	1	3	0	2	5
C[C@@H]1CCCCO[C@@H](CN(C)C(=O)CCCN(C)C)[C@@H](C)CN([C@H](C)CO)C(=O)c2cc(NC(=O)CCC(F)(F)F)ccc2O1	1	-1	-1	-2	0
Cn1c(-c2ccccc2)cccc1=O	0	1	1.3*	1	1
O=C(C[C@H]1C[C@H](C(=O)N2CCOCC2)[C@@]2(CCC3CCCC3)c3[nH]c4ccc(Cl)cc4c3CCN2C1=O)NCC12CC3CC(CC(C3)C1)C2	-1	-1	-1	2	0
COc1ccc2cc(C(=O)NCc3ccco3)c(=O)oc2c1	2	2	0	10*	2
CCOC(=O)C1=CC[C@H]2c3c(c4ccccc4n3C)C(=O)C1N2C	0	5.1*	-1	-1	1
CCCn1c(=N)n(CC(=O)c2cccs2)c2ccccc21	0	-1	-1	-3	-4
COc1ccc(-c2nc3ccc([N+](=O)[O-])cc3[nH]2)cc1	4.5*	2	1.8*	19*	6.3*
COc1ccc2[nH]c(C(=O)Nc3ccc(C)c(F)c3)cc2c1	0	1	0	3	-1
CCn1c(CNC(=O)c2ccc(Cl)cc2)nnc1SCC(=O)N1CCOCC1	4.5*	1	-1	0	0
CCOC(=O)c1c(C)nc2c(C)cccn12	1	0	-1	-2	-1
CC(C)OC(=O)CSc1nc2cc3c(cc2cc1C#N)OCO3	-1	1	-1	3	-2
O=C(Nc1ccc(F)cc1)/C(=C1/CCCCCN1)[N+](=O)[O-]	1	3	-2	4	-2
Fc1ccc(OCc2nc3ccccc3s2)cc1	2	2	1.1*	11*	6.2*
COc1cc2c(=O)n(CCC(=O)NCC3CCCO3)c(=O)n(CC(=O)c3ccc(Cl)cc3)c2cc1OC (centres undefined)	0	5.3*	-2	-1	0
